Pf growth 96h: Primary qHTS for delayed death inhibitors of the malarial parasite plastid, 96 hour incubation; P. falciparum luciferase reporter growth, 96 h; Potency, µM (doses to about 28.7 µM), for the others: top-dose activity change, negative = inhibition, actives largely listed as inhibitors; 6.9% of 320,000 active; AID 504834, 2011; note: potency is the fitted concentration of half-maximal effect; % is set by controls: 0 for no effect and ±100 for the full control effect
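Plates of compound plus infected erythrocytes (2% hematocrit, 0.05% parasitemia final) incubate 96 hours, 37 C, 5% CO2. Detection reagent added; reduced luminescence from the parasites' luciferase reporter flags inhibition.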
Pf growth 48h: Primary qHTS for delayed death inhibitors of the malarial parasite plastid, 48 hour incubation; P. falciparum luciferase growth in erythrocytes, 48 h; Potency, µM (series often up to 28.7 µM), without a hit: top-dose activity change, negative = inhibition, hits mostly inhibitors; 5.9% of 310,000 active; note: potency is the fitted concentration of half-maximal effect; % is set by controls: 0 for no effect and ±100 for the full control effect
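Growth was read as firefly luciferase luminescence after a 48 h, 37 C, 5% CO2 exposure of compounds to reporter-bearing P. falciparum cultures (0.1% parasitemia, 2% hematocrit final) in Albumax-supplemented RPMI 1640.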
SARS PLpro yeast: qHTS of Yeast-based Assay for SARS-CoV PLP; AID 485353, 2010; 0.19% of 330,000 active; S. cerevisiae expressing SARS-CoV PLpro, growth rescue; Potency, µM (top dose mostly 32.9 µM), for inactives: top-dose activity, positive = growth rescue, most hits filed as activators; calls by dose curve; note: potency is the fitted concentration of half-maximal effect; 0% is about no effect; nearly all actives have a fitted effect of over 55% in size
Cycloheximide cs: Cycloheximide Counterscreen for Small Molecule Inhibitors of Shiga Toxin; cell reporter, cycloheximide protein synthesis inhibition counterscreen; max response, %; 12% of 300,000 active; in the data active = max response mostly above about 13%, no sharp cut-off; inactive = mostly below about 14%; note: read at 38.3 µM for the half of the compounds with a filed dose; 0% is about no effect
Shiga toxin inh: A qHTS for Small Molecule Inhibitors of Shiga Toxin. AID 2315, 2010. inhibition, % at 38.7 µM. Vero cells, Shiga toxin protein synthesis inhibition reporter. 9.2% of 290,000 active; in the data active = inhibition mostly above about 28%, no sharp cut-off; inactive = mostly below about 43%; note: 0% is about no effect
NS1 inh: qHTS Assay for Inhibitors of Influenza NS1 Protein Function; Potency, µM (doses to about 46.1 µM), for the others: at the top dose activity, positive = more growth; 0.4% of 270,000 active; calls by dose curve; note: potency is the fitted concentration of half-maximal effect; actives are rising curves; nearly all actives have a fitted effect of over 50% in size
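Recovery from NS1-induced slow growth read by OD600 in budding yeast switched to galactose assay medium (pH 6.0, -URA) at 1:100 dilution. Compound 23 nl per well; the matching strain lacking NS1 serves as control.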
* = called active by the depositor; u = inconclusive; x = no result given; [ ] = another dose, or the depositor's remark. Shown are actives, neighbours in structure and some others; about 21% of the full set was active somewhere. Unless noted, calls come from the whole dose curve; as a rule, active = well fitted inhibition curve with a large enough effect; inconclusive = small, poorly fitted or top-dose-only effect, or another doubt; inactive = no such curve, though single readings can be large or run the other way.

SMILES | Pf growth 96h | Pf growth 48h | SARS PLpro yeast | Cycloheximide cs | Shiga toxin inh | NS1 inh
COC(=O)CSc1nnc(-c2cnccn2)n1C | x | -15% | 9% | -6 | 2 | 1%
COc1ccc(-n2nnnc2SCC(=O)Nc2ccccc2N2CCOCC2)cc1 | 13% | u | -1% | -1 | 21 | -5%
COc1ccc2[nH]c(=O)c(CN(CC3CCCO3)S(=O)(=O)c3ccccc3F)cc2c1 (stereo not given) | 17% | -5% | 0% | -3 | 27 | -12%
CCn1c(N2CCN(S(=O)(=O)c3ccc(OC)cc3)CC2)nc2ccccc21 | 12µM* | u | -2% | -3 | -10 | -64%
N#CC1=C(N)NC(SCC(=O)Nc2ccccc2)=C(C#N)C12CCCC2 | 23% | 1.7µM* | -1% | 19 | 5 | -5%
Cc1ccc(C(=O)Nc2ccc3c(c2)nc2n3CCSC2)cc1 | x | 5% | -1% | 31* | 52 | -45%
O=C(c1cccc2nc3ccccc3nc12)N1CCOCC1 | 9% | 6% | 0% | -1 | 8 | 1%
C[C@@H](CN=[N+]=[N-])CN1CC[C@H](C(C)(C)C)CCC1=O | 90% | 50% | x | -2 | 2 | 4%
C=CCN(c1ccccc1OC)S(=O)(=O)c1cccc(C(=O)OCC(=O)c2c[nH]c3ccccc23)c1 | 4.7µM* | u | 12% | 7 | 1 | -27%
O=C(C1CCCCN1S(=O)(=O)c1ccccc1[N+](=O)[O-])N1CCCCC1 (stereo not given) | 3% | -4% | 0% | 10 | 7 | -1%
N#Cc1ccc(CSc2nnc(-c3cccs3)n2-c2ccccc2)cc1 | 17µM* | u | 0% | -1 | -18 | -50%
Cc1ccc(-n2ncc3c2CC(C)(C)CC3NC(=O)CCc2ccc(=O)[nH]n2)cc1 (stereo not given) | 13µM* | 5% | 4% | 6 | 12 | -1%
Cc1ccc(C)c(S(=O)(=O)N2CCN(C(=O)Cc3c(F)cccc3Cl)CC2)c1 | -8% | u | -4% | x | x | x
COc1ccc(C)cc1NC(=O)CN1CCN(S(=O)(=O)c2ccc3ccccc3c2)CC1 | 12µM* | u | -5% | x | x | x
Cc1ccccc1-c1nc(C#N)c(N2CCC(C)CC2)o1 | 57% | 39% | -5% | 24* | 46* | -3%
COc1ccc(/C=C/C(=O)c2ccc[nH]2)cc1OC | 18% | x | -1% | 30* | 51 | -17%
COc1cccc2cc(C(=O)NC(C)c3ccccc3)c(=O)oc12 (stereo not given) | -1% | 31% | 0% | 9 | -13 | -3%
CN(C)c1ccc(C2CC(c3ccccc3)=Nc3nc(-c4ccccc4)cn32)cc1 (stereo not given) | 5.2µM* | 8.3µM* | -6% | 31* | 12 | 22%
O=C(Nc1ccc2ncccc2c1)c1cc(Cl)ccc1Cl | -19% | u | -5% | 45* | 34 | x
COc1ccc(N=C2O/C(=C/c3sc(=S)n(CC4CCCO4)c3O)N=C2C#N)cc1 (stereo not given) | 15µM* | u | 0% | -2 | 3 | 0%
Nc1ccc2nc(CCCCCCCCc3nc4ccc(N)cc4[nH]3)[nH]c2c1 | 6% | 7.4µM* | 2% | -1 | -14 | x
Cc1nc2ccccc2c(=O)n1NC(=O)/C=C/c1ccc(Br)cc1 | u | 40% | -12% | -2 | -8 | -1%
O=C(Nc1ccc2nc(N3CCOCC3)sc2c1)c1ccccc1 | -1% | u | 2% | x | x | x
Cc1cc(=O)[nH]c(N/N=C/c2c(C)nn(-c3ccccc3)c2Cl)n1 | 8.3µM* | 4.7µM* | -1% | 7 | 26 | -5%
c1ccc(Nc2nc(N3CCCCC3)nc(N3CCNCC3)n2)cc1 | u | u | 0% | -7 | 3 | -5%
SMILES | Pf growth 96h | Pf growth 48h | SARS PLpro yeast | Cycloheximide cs | Shiga toxin inh | NS1 inh
COC(=O)c1c(-c2ccc(SC)cc2)sc2ccccc12 | 5.9µM* | u | -2% | x | x | x
CS(=O)(=O)N1N=C(c2ccc(Br)cc2)CC1c1ccc2c(c1)OCO2 (stereo not given) | 95% | 199% | -2% | 45* | 83* | 9%
Cn1c(N)c(C(=O)COC(=O)c2cc(-c3ccco3)nc3ccccc23)c(=O)n(C)c1=O | u | u | -25% | 21* | 31 | u
Cc1c(/C=N/Nc2ccc([N+](=O)[O-])cn2)c2ccccc2n1Cc1ccccc1 | 25% | -1% | -1% | 20* | 24 | 5%
CCOc1ccc(Cn2ccnc2)cc1[N+](=O)[O-] | -6% | 6% | 13% | -1 | -20 | 17%
COc1ccc(OC)c(NC(=O)C2CC(/C=C/c3ccccc3)=NO2)c1 (stereo not given) | u | -2% | -1% | -7 | -6 | -6%
CCOc1ccc(C(=O)Nc2nc(C)c(C(=O)OC)s2)cc1 | 125% | 86% | 0% | 35* | 51* | -3%
CCN1C(=O)/C(=C\c2ccncc2)SC1=S | 39% | 0% | -1% | 1 | -5 | -38%
NC(=O)c1cn(-c2ccccc2)nc1-c1cc2ccccc2oc1=O | -19% | x | 13% | -4 | -14 | 1%
O=C(/C=C/c1cccc([N+](=O)[O-])c1)NCC1CCCO1 (stereo not given) | 0% | 19% | 3% | 6 | 2 | 10%
CCCCn1c(N)c(N(CCC(C)C)C(=O)C2=NN(c3cc(C)ccc3C)C(=O)CC2)c(=O)[nH]c1=O | 6% | -4% | 0% | x | x | x
c1ccc(-c2nnc(CN3CCCCC3)o2)cc1 | 5% | 33% | -2% | 41* | 75* | 5%
CN(C)CCn1c(NCc2ccc3c(c2)OCO3)nc2ccccc21 | 21% | 33% | -4% | -3 | -4 | 2%
COCCCNC(=S)N1CCN(c2ccc([N+](=O)[O-])cc2)CC1 | -26% | 6.6µM* | 12% | -5 | -7 | 8%
N/C(=N\OC(=O)C1CC1)c1ccc([N+](=O)[O-])s1 | 6.6µM* | u | -4% | 10 | 13 | -4%
N#Cc1ccccc1NC(=O)c1ccccc1OCC(=O)Nc1ccc2c(c1)oc1ccccc12 | x | x | x | x | x | 16%
CC(C)(C)C1CCc2c(sc(NC(=O)C3CCCO3)c2C(N)=O)C1 (stereo not given) | 30% | u | -9% | 4 | 10 | -24%
CC1CCCN(CCC(=O)Nc2ccc3c(c2)CCC3)C1 (stereo not given) | 2% | 15% | -18% | -3 | -2 | -4%
Cc1ccc(C(=O)CC(=O)c2cccc(F)c2)c(O)c1 | u | x | -3% | 36* | 77* | -80%
CC(C)N=C(N)/N=C(\N)Nc1ccc(Cl)cc1 | 0.36µM* | 2.9µM* | x | x | x | x

Source: PubChem BioAssay
